This is one part of a sample in which hits are shown more often than they occur.
14-3-3g Raf: modulators of 14-3-3 gamma protein binding, primary screen, biochemical, fluorescence polarization; FP, 14-3-3gamma / TMR-pS259-Raf peptide binding; AID 422, 2006; 14-3-3 protein gamma (Homo sapiens), P61981; 0.19% of 160,000 active; inhibition, % at 40 µM; in the data active = inhibition above about 30%;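 note: 0% = protein plus tracer without compound and 100% = blank with tracer alone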
Target sequence (P61981 whole entry, looked up): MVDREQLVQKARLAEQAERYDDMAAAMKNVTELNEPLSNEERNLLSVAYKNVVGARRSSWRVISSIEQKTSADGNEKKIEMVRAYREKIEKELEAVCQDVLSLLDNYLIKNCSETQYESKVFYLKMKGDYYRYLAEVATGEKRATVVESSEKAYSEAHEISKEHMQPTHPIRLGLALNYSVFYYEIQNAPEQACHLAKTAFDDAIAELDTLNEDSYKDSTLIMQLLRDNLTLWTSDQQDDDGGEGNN
* = called active by the depositor; + = active, no number; ! = not active in a repeat.

SMILES | 14-3-3g Raf
COc1ccccc1C1Nc2ccc(C(=O)O)cc2C2C=CCC21 (stereo not drawn) | -75.2
Cc1ccc(F)cc1N1C(=O)C2CC=CCC2C1=O (stereo not drawn) | 2.2
CCOc1ccccc1NC(=O)c1cc(S(=O)(=O)N2CC(C)CC(C)C2)ccc1F (stereo not drawn) | -4.8
Cc1nc(SCc2cccnc2)c2c(=O)n(C)c(=O)n(C)c2n1 | -5.6
O=C(O)C1Cc2c([nH]c3ccccc23)C(c2ccccc2)N1 (stereo not drawn) | 5.5
CCc1ccccc1Nc1cc(C(=O)NCc2ccccc2)c2ccccc2n1 | -34.7
Cc1ccc(C2=NN(C(=O)CCCc3ccccc3)C(O)(C(F)(F)F)C2)cc1 (stereo not drawn) | 1.0
C=CCC1C(C)=NN(C(=O)c2ccc(Cl)cc2)C1(C)O (stereo not drawn) | -6.0
Cc1cc[n+](CC(=O)c2ccc(Br)cc2)c2ccccc12 | -51.5
COc1ccccc1NC(=O)C1CCN(S(=O)(=O)c2ccccc2)CC1 | 2.8
COc1cc(OC)c(C=Nc2cc([N+](=O)[O-])ccc2C)cc1Br | -5.3
Cc1c(N=Cc2ccccc2OCc2ccccc2)c(=O)n(-c2ccccc2)n1C | 0.5
COc1cc(C2Nc3ccccc3-c3nnc(SC)nc3O2)cc(Cl)c1O (stereo not drawn) | -6.1
COc1ccc2cc3cc(C(=O)N4CCCC4)oc3nc2c1 | -3.4
CC(C)OCCCNC(=O)c1cc(Nc2cccc(C(F)(F)F)c2)nc2ccccc12 | -5.4
C=Cc1c(C)c2cc3[nH]c(cc4nc(cc5nc(cc1[nH]2)C(C)=C5CCC(=O)O)C(CCC(=O)O)=C4C)c(C)c3C=C | +
N#CC1=C(N)OC2=C(C(=O)CCC2)[C@]12C(=O)N(CC(N)=O)c1ccccc12 | -0.1
CCOc1ccc(-c2n[nH]c3c2C(c2ccccc2)N(c2ccc(Br)cc2)C3=O)cc1 (stereo not drawn) | 134.1*
CCN(CC)C(=O)Cn1c(-c2ccccc2Cl)nc2sc(C)c(C)c2c1=O | 2.6
COc1ccc2oc(=O)c(C(=O)NCc3ccccc3)cc2c1 | -4.5
S=c1nc(Nc2ccccc2)c2ccccc2[nH]1 | -3.7
Cc1ccc(S(=O)(=O)Nc2cc(C(=O)NCCc3ccccc3)ccc2N2CCCCC2)cc1 | 0.1
CCc1ccc(O)c(N=Cc2cccc(C)c2O)c1 | -20.2
CC(=O)C(CCC#N)(CCC#N)c1ccccc1 | -12.9
O=C(CCNC(=O)c1ccc(Br)o1)NCc1ccccc1Cl | 0.7
SMILES | 14-3-3g Raf
CC1=C(C(=O)N2CCCCC2)C(c2ccc(F)cc2)C2=C(CC(C)(C)CC2=O)N1 (stereo not drawn) | -0.7
COc1cccc(CNc2cccc3cccnc23)c1O | -12.8
CC(=O)c1c(C(C)=O)c(C)n(-c2ccc(C)c(NC(=O)c3ccc(F)cc3)c2)c1C | 32.4*
CCC(NC(=O)c1cc2ccccc2cc1OC)C12CC3CC(CC(C3)C1)C2 (stereo not drawn) | -10.9
COc1cc(C2C(C(=O)OCC3CCCO3)=C(C)NC3=C2C(=O)CC(c2cccs2)C3)cc([N+](=O)[O-])c1O (stereo not drawn) | -9.2
O=C(CCCS(=O)(=O)c1nc(-c2cccs2)cc(C(F)(F)F)n1)Nc1cccc(O)c1 | -4.9
CCCCCCSc1nnc2c(n1)OC(C)Nc1ccccc1-2 (stereo not drawn) | 44.0*
CC(C)OC(=O)c1c(NC(=O)c2cc([N+](=O)[O-])nn2Cc2ccccc2)sc2c1CCCC2 | -1.3
OC(CN1CCOCC1)CN(c1ccccc1)c1ccccc1 (stereo not drawn) | 92.3*
CCOC(=O)CCCSc1nc2sc3c(c2c(=O)n1-c1ccccc1)CCCC3 | 10.3
O=C(NCc1cccnc1)c1cc2nc(-c3ccco3)cc(C(F)(F)Cl)n2n1 | 1.7
O=C(COc1ccc2c(c1)C(=O)CC1(CCCCC1)O2)NCc1ccccc1 | -0.8
COc1ccc(C2CC(=O)C3=C(C2)Nc2ccccc2NC3c2c[nH]c3ccccc23)cc1OC (stereo not drawn) | -6.4
O=C(c1ccc(F)cc1)c1cccnc1 | 66.3*
Cc1ccc(-n2nc3cc(C)c(NC(=O)COc4ccc(Cl)c(C)c4)cc3n2)cc1 | -6.6
CC(C)C1=CC23CCC4C(C)(C(=O)O)CCCC4(C)C2CC1C1C(=O)OC(=O)C13 (stereo not drawn) | 47.0*
O=C1c2cccc3c(N4CCCC4)ccc(c23)C(=O)N1c1ccccc1 | -24.4
COc1ccccc1Cn1c(=S)[nH]c2cc(C(=O)N3CCN(c4ccc(F)cc4)CC3)ccc2c1=O | -214.1
O=C(O)C1CCCN1S(=O)(=O)c1ccc(F)cc1 (stereo not drawn) | -6.0
COc1ccc(C=Nc2ccc3ncccc3c2)cc1 | 13.6
COc1cc(C2C(C(=O)OC(C)C)=C(C)NC3=C2C(=O)CC(c2cccs2)C3)cc(OC)c1OC (stereo not drawn) | 4.9
Cc1ccc(-c2ccc(CCC(=O)O)n2-c2ccc(Cl)cc2)cc1 | -0.7
O=C(Oc1ccc(C2CCCCC2)cc1)c1ccccc1F | 31.3*
O=C(c1ccc(SCc2ccccc2Cl)c([N+](=O)[O-])c1)N1CCCC1 | 10.8
CCCc1ccc(O)c(N=Cc2cc(Br)cc(OCC)c2O)c1 | -133.8
SMILES | 14-3-3g Raf
C=CCSc1nc2c(c(=O)n1CC=C)C1(CCCC1)Cc1ccccc1-2 | 10.9
O=C(NCc1cccnc1)c1cc(S(=O)(=O)N2CCOCC2)ccc1F | 4.8
CC1CCN(C(=O)COc2ccc([N+](=O)[O-])cc2)CC1 | -8.3
O=C(COc1ccc([N+](=O)[O-])cc1)Nc1ccccn1 | -12.9
Cc1c(C(=O)NCc2ccccn2)oc2ccc(S(=O)(=O)N3CCC(C)CC3)cc12 | 62.7*
N#Cc1c(N=Cc2ccc([N+](=O)[O-])cc2)sc2c1CCC2 | 135.5*
CCOc1ccc(C=Nc2cc([N+](=O)[O-])ccc2C)c(O)c1 | +
O=C(O)CNCc1ccccc1 | 0.0
CCc1ccc(S(=O)(=O)N=C2C=C(Nc3ccccc3)C(=O)c3ccccc32)cc1 | -93.3
CC(=O)Nc1c2c(nn1-c1ccc([N+](=O)[O-])cc1)CS(=O)(=O)C2 | 3.5
CCCNC(=O)c1c(Cl)nc(Cl)c(Cl)c1Cl | -2.8
COc1ccc(OC)c(-n2cnc3cc(C(=O)O)ccc32)c1 | -19.3
CCOC(=O)c1ccc2c(c1)C1C=CCC1C(C(=O)O)N2 (stereo not drawn) | -48.3
Cc1ccc(CNC(=O)c2ccc(N(C)S(=O)(=O)c3ccccc3)cc2)cc1 | 52.8*
COc1ccc(OC)c(C2C3CN(C(C)C)CC=C3C(C#N)=C(N)C2(C#N)C#N)c1 (stereo not drawn) | -26.8
COc1ccc2nc(NC(=O)C3CC=C(C)CC3C(=O)O)sc2c1 (stereo not drawn) | -10.5
CC(C)CCN1CC(C(=O)NCc2ccccc2Cl)CC1=O (stereo not drawn) | 2.8
COc1ccc2cc3cc(C(=O)N4CCC(N5CCCCC5)CC4)oc3nc2c1 | 46.0*
COC(=O)c1c(Cl)nc(Cl)c([N+](=O)[O-])c1Cl | 56.0*
CSc1nnc2c3ccccc3n(Cc3ccccc3)c2n1 | -7.4
CC(=O)Oc1ccccc1N1C(=O)c2ccccc2C1=O | 3.0

Screening data from PubChem BioAssay.
